# An excerpt weighted towards active compounds, which were near 3% of everything screened.
# TexasRed fluor: counter-screen for TRb-SRC2 inhibitors: fluorescence interference; TRb/SRC2 Texas Red total fluorescence interference; Potency, µM (series often up to 106 µM), for inactives: at the highest dose fluorescence change, negative = quenching; 280,000 tested, 0.29% active; AID 1479; active = well fitted curve in either direction with a large enough effect; inconclusive = small, poorly fitted or top-dose-only effect
#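 Human TRb ligand-binding domain at 0.6 uM with 20 nM Texas Red SRC2 peptide in Tris buffer containing 1 uM T3 and 5% DMSO, incubated with compound 5 h at ambient temperature. Total fluorescence (555/632 nm) calculated as parallel + 2 × perpendicular.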
# Tau fibril ThT: tau fibrillization inhibition (ThT binding) | P10636 | recombinant tau K18 P301L, heparin-induced fibrillization, ThT fluorescence | Potency, µM (top dose mostly 57.4 µM), for the others: at the highest dose activity, negative = inhibition, usual class: inhibitors | 270,000 tested, 2.1% active | AID 1460; also: nearly all actives have a fitted effect of over 55% in size
# Target sequence (P10636 561-689 P618L limits assumed): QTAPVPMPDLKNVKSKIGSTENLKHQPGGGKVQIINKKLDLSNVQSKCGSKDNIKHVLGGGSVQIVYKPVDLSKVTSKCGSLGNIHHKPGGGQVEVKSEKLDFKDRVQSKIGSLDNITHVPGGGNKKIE
#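 Tau K18 P301L fragment (15 uM unlabeled plus 0.24 uM Alexa 594-labeled) in 100 mM sodium acetate pH 7 with compound, fibrillization induced by 20 uM heparin for 6 hr at 37 C. Thioflavin T (30 uM) added, fluorescence read after 1 hr (ex 450, em 510 nm).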
# TRb-SRC2 inh: inhibitors of human thyroid hormone receptor beta-SRC2 interaction; P10828; TRbeta-SRC2 peptide binding, fluorescence polarization; receptor liganded with 1 µM T3; Potency, µM (titrated, usually from 106 µM), for the others: top-dose activity change, negative = inhibition, actives largely listed as inhibitors; 280,000 tested, 0.065% active; AID 1469;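 also: plate controls were bound peptide for no effect and peptide without receptor for full effect; nearly all actives have a fitted effect of over 50% in size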
#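 Fluorescence polarization of 20 nM Texas Red SRC2 peptide with 0.6 uM human TRb ligand-binding domain, in Tris buffer with 1uM T3 and 5% DMSO. Incubated 5 hr ambient; normalized to unbound and bound controls.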
# Tau fluor cs: counter-screen for tau fibril formation inhibitors; tau K18 P301L Alexa594 fluorescence, heparin fibrillization; Potency, µM (doses to about 57.7 µM), inactives show at the top dose activity change, negative = decrease; 280,000 tested, 0.93% active; AID 1463; also: nearly all actives have a fitted effect of over 55% in size
#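 Human tau K18 P301L (15 uM unlabeled, 0.24 uM Alexa 594-labeled) in 100 mM sodium acetate pH 7 with 20 uM heparin, 6 hr at 37 C. ThT 30 uM added, 1 hr ambient; Alexa 594 FP and total fluorescence read at 555/632 nm.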
# Tau fibril FP: inhibitors of human tau fibril formation | P10636 | K18 P301L tau heparin fibrillization, Alexa594 FP, 6 h | Potency, µM (doses to about 57.7 µM), for inactives: at the highest dose activity, negative = inhibition, usual class: inhibitors | 280,000 tested, 0.39% active; also: nearly all actives have a fitted effect of over 55% in size
#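 K18 P301L tau (15 uM unlabeled/0.24 uM Alexa 594-labeled, final) + compound + heparin 20 uM final; 100 mM NaOAc pH 7; 6 hr 37 C; ThT 30 uM final added, 1 hr RT; FP ex 555/em 632 nm.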
# Starred values were filed as active, the others as inactive; ? = inconclusive; . = no result shown; [ ] = another dose, or the depositor's remark. Unless noted, calls follow the shape of the dose curve; as a rule, active = well fitted curve in the direction sought with a large enough effect; inconclusive = small, poorly fitted or top-dose-only effect, or another doubt; inactive = no such curve, though single readings can be large; an effect the other way counts as inactive or inconclusive. Unless noted, % is scaled to controls: 0 for no effect and ±100 for the full control effect; potency is read from the fitted curve at half-maximal effect.
SMILES,TexasRed fluor,Tau fibril ThT,TRb-SRC2 inh,Tau fluor cs,Tau fibril FP
CC1(C)CC(=O)C(C(c2ccc(F)cc2)C2C(=O)CC(C)(C)CC2=O)C(=O)C1,-2%,-16%,-3%,-11%,-3%
CC(=O)Nc1ccc(-c2csc(Nc3cccc(C)n3)n2)cc1,-7%,?,6%,20µM*[quencher],8%
COc1cc(OC)c2c(c1C(CCN1CCN(c3ccccc3)CC1)c1ccc(N(C)C)cc1)OC(=O)CC2c1ccc(N(C)C)cc1 (stereo not given),-2%,.,0%,.,.
COc1ccc(-c2nc(SCC(=O)Nc3ccc4c(c3)OCCO4)c(-c3ccc(F)cc3)[nH]2)cc1,-9%,-1%,0%,8.9µM*[quencher],?
CCc1ccc(NC(=O)C2CCN(C(=O)N3CC(CC)Oc4ccccc43)CC2)cc1 (stereo not given),-3%,?,0%,16µM*[quencher],?
NC(=O)N/N=C/c1cccc(OCc2ccc(F)cc2)c1,-7%,-4%,6%,-2%,-1%
O=S(=O)(c1cccc(-c2csc(N/N=C/c3ccco3)n2)c1)N1CCOCC1,-3%,14µM*,5%,13µM*[quencher],10%
O=C1/C(=C/c2ccncc2)CCC/C1=C\c1ccncc1,-1%,5µM*,-4%,-17%,5µM*
CCCCc1nc2ccccc2n2c(-c3ccc(OC)cc3)c3c(=O)n(C)c(=O)n(C)c3c12,-10%,-18%,10%,-20%,-8%
O=[N+]([O-])c1cccnc1N1CCC(c2cc(-c3cccc(C(F)(F)F)c3)n[nH]2)CC1,-4%,14µM*,-1%,?,-9%
Oc1ccc(/C=C/c2ccc3ccccc3n2)cc1,-6%,?,-1%,?,7%
COc1ccc(-c2nc(SCC(=O)Nc3ccc4c(c3)OCCO4)c(-c3ccc(F)cc3)[nH]2)cc1OC,-3%,-12%,4%,6.3µM*[quencher],5%
CC(=O)Nc1ccc(OS(=O)(=O)c2ccc(C(C)(C)C)cc2)cc1,-2%,-8%,-5%,?,?
Fc1ccc(/C=C\c2nccc3c2[nH]c2ccccc23)cc1,-1%,?,6%,?,5%
O=C(O)c1ccc(N/N=C/c2ccnc3ccccc23)cc1,-14%,5µM*,0%,?,6%
O=C(Nc1ccc2[nH]c(=S)sc2c1)Nc1ccccc1F,-7%,11µM*,3%,11µM*[quencher],-6%
Cc1ccc2nc(-c3c[nH]c4ccccc34)c(Nc3ccccc3)n2c1,?,-7%,-5%,?,2%
CCCS/C(N)=N/N=C/c1ccccc1O,-4%,-16%,-12%,-23%,2%
CCc1ccc(NC(=O)CCN2C(=O)c3cccnc3C2=O)cc1,-6%,-16%,-4%,-2%,4%
COc1cccc(-c2nc(SCC(=O)Nc3ccc4c(c3)OCCO4)c(-c3ccc(C)cc3)[nH]2)c1,-3%,?,-2%,5µM*[quencher],?
Cc1nc(NC(=O)c2ccccc2)sc1-c1csc(Nc2ccc(Cl)cc2Cl)n1,-2%,?,-8%,?,7%
CCOc1cc(/C=N/Nc2nc(-c3cccc(S(=O)(=O)N4CCCC4)c3)cs2)ccc1O,-2%,?,7%,10µM*[quencher],14%
COc1ccc(CNC(=O)CN2C(=O)CCCc3ccccc32)cc1,0%,4%,-7%,3%,1%
Cc1ccc2c(c1)c1c(c(=O)n(-c3ccccc3)c(=O)n1Cc1ccccc1C)n2C,-3%,1%,-1%,0%,1%
O=C(Nc1cccc([N+](=O)[O-])c1)Nc1ccc2c(c1)OCCO2,-9%,?,-4%,14µM*[quencher],5%
COc1cc(/C=C2\NC(=S)N(C)C2=O)ccc1O,-3%,?,-16%,-16%,5%
Cc1cc(-c2nn(-c3ccccc3)cc2/C=C2\SC(N)=NC2=O)ccc1OC(C)C,-2%,-1%,0%,?,3.2µM*
O=C(CSc1nnc(-c2ccco2)c(-c2ccco2)n1)Nc1ccccc1,45µM*[quencher],7.9µM*,-6%,?,?

# High-throughput results: PubChem BioAssay, National Center for Advancing Translational Sciences (NCATS)
